Source: PubChem (several laboratories)
This is a sample that favours compounds with a hit; in the whole collection about 2.4% have one here.
NOD2-RIPK2 inh: blocks binding of human NOD2 to RIPK2; CHO BLA complementation NOD2-RIPK2, CCF4 ratio; inhibition, % at 4.98 µM; O43353; actives 0.38% (n = 360,000); in the data active = inhibition above about 21%;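 also: 0% = vehicle only and 100% = reference blocker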
TMEM16A inh: blocks the mouse calcium-activated chloride channel TMEM16A; Q8BHY3; actives 1.2% (n = 310,000); normalized B-score (activity score, 25-100; higher = stronger inhibition) at 10 µM; AID 588511; HEK293 TMEM16A/YFP iodide influx fluorescence, ionomycin;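 active = ratio plate-corrected score three or more library SD toward inhibition, starting fluorescence score within five deviations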;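 also: score derived from kinetic fluorescence span divided by baseline fluorescence per well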
TLR9-MyD88 inh: TLR9-MyD88 interaction inhibition | Q9NR96+Q99836 | inhibition, % at 4.98 µM | actives 0.21% (n = 340,000) | CHO BLA complementation TLR9-MyD88, CCF4 FRET ratio;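 active = inhibition above the mean over all tested compounds plus 3 SD, cut at about 21% in these data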;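 also: 0% = DMSO only wells and 100% = clavulanate BLA inhibitor control wells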
Target sequence (Q99836 whole entry, looked up): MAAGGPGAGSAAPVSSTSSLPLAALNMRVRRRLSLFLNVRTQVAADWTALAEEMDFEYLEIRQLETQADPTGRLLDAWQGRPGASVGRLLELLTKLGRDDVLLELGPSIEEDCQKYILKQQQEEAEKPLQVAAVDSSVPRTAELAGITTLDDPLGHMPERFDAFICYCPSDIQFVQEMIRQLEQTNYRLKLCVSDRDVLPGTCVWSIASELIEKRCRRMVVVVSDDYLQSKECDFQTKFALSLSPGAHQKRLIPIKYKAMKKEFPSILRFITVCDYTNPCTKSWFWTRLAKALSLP
Target sequence (Q9NR96 whole entry, looked up): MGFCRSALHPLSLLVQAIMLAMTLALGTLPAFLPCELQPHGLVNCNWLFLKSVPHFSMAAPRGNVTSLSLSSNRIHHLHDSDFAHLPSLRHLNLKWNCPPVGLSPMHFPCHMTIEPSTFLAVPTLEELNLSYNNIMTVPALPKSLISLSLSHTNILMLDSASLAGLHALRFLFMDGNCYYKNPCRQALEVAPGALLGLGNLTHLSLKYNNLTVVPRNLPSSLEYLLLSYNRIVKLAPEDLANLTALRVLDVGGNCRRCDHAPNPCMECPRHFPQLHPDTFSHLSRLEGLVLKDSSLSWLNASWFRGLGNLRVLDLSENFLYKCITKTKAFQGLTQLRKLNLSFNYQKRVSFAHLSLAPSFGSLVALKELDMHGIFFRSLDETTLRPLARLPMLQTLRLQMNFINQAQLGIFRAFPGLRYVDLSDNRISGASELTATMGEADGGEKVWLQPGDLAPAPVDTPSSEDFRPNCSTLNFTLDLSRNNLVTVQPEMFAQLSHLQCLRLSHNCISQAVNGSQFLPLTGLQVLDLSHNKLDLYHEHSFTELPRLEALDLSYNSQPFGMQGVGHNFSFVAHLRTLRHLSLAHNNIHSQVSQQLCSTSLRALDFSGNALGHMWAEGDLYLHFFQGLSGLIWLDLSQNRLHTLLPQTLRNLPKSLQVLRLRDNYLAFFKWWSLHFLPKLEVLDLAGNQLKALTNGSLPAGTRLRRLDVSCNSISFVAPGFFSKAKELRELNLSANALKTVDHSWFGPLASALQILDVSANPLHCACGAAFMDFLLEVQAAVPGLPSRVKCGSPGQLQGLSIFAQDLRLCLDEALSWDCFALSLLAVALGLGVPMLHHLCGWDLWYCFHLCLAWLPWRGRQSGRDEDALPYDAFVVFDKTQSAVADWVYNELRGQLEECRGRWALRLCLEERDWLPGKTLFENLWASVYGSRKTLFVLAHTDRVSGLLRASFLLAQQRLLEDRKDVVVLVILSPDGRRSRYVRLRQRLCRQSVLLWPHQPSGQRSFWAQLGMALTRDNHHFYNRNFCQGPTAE
HTR2A ag: mouse HTR2A agonism via beta-arrestin recruitment; AID 624169; actives 0.66% (n = 360,000); CHO-K1 mHTR2A beta-arrestin complementation, luminescence; percent of 30 µM serotonin response; P35363; activation, % at 7.6 µM;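 active = activation above a run cutoff, the mean activation of all tested compounds plus 3 SD, cut at about 14% in these data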;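 also: 0% = plate median of compound wells and 100% = 30 µM serotonin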
TLR4-MyD88 BLA: TLR4-MyD88 interaction inhibition in cells; actives 0.18% (n = 200,000); AID 861; inhibition, % at 8.4 µM; HeLa CL3-4 TLR4/MyD88 BLA complementation, FRET ratio; O00206+Q99836; in the data active = inhibition above about 25%;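 also: 0% = vehicle and 100% = reference inhibitor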
TMEM16A act: activates or potentiates the mouse TMEM16A chloride channel. AID 623877. Q8BHY3. B-score at 10 µM. actives 0.3% (n = 340,000). HEK293 TMEM16A/YFP-H148Q/I152L, iodide quench fluorescence; hits give low values;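 active = fluorescence-ratio B-score plate-corrected deviation score at least 3 library SD below zero, with starting fluorescence score within 5 deviations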;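 also: channel opened by trigger with iodide after compound preincubation; score built on the fluorescence ratio of max minus min over baseline; more negative score means more quench and so TMEM16A activation or potentiation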
TLR4-MyD88 conf: confirmation of human TLR4-MyD88 binding inhibitors; shares compounds with TLR4-MyD88 BLA; HeLa CL3-4 BLA complementation, CCF4 FRET ratio; inhibition, % at 8.4 µM; actives 50% (n = 350);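 active = mean inhibition across three repeat runs above about 25% carried over from the earlier screen, limit read from the data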;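 also: plate controls were DMSO only for no effect and clavulanic acid blocking BLA at full dose for full effect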
BLA inh HeLa: counter-screen for TLR4-MyD88 inhibitors: beta-lactamase reporter inhibitors | shares compounds with TLR4-MyD88 BLA | AID 1237 | actives 63% (n = 350) | HeLa BLA reporter, CCF4 FRET ratio | inhibition, % at 8.4 µM;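 active = mean inhibition over three repeats above about 26% taken from the earlier screen, limit read from the data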;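 also: HeLa cells stably expressing beta-lactamase reporter as counterscreen for TLR4-MyD88 inhibitors; 0% = DMSO and 100% = clavulanic acid full inhibition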
TLR9-MyD88 conf: TLR9-MyD88 interaction inhibition, confirmation; inhibition, % at 4.98 µM; CHO TLR9/MyD88 BLA complementation, CCF4 FRET ratio; shares compounds with TLR9-MyD88 inh; AID 540250; actives 51% (n = 680);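 active = mean inhibition across three repeats above about 21% taken from the earlier screen, limit read from the data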;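 also: blue over green emission ratio reports constitutive TLR9 MyD88 association via BLA complementation; 0% = DMSO vehicle wells and 100% = clavulanate BLA inhibitor wells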
BLA counter-1: beta-lactamase reporter inhibition, counter-screen artifact; shares compounds with TLR9-MyD88 inh; CHO-BLA cells, CCF4 FRET ratio, BLA reporter; inhibition, % at 4.98 µM; actives 7% (n = 680);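 active = mean inhibition above a 50% cutoff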;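 also: counterscreen of TLR9-MyD88 hits on CMV-driven BLA in CHO-K1 cells; 0% = DMSO alone and 100% = clavulanate blocking BLA; higher means less blue over green ratio so more BLA blockade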
TLR9 CHO cytotox: CHO cell toxicity counter-screen for TLR9-MyD88 inhibitors. shares compounds with TLR9-MyD88 inh. TLR9-MyD88 CHO cells cytotoxicity, luminescence. inhibition, % at 4.98 µM. actives 39% (n = 680). AID 588336; in the data active = inhibition above about 11%
NOD2 RIPK2 conf: NOD2-RIPK2 interaction inhibition confirmed; actives 70% (n = 1,200); AID 624370; inhibition, % at 4.98 µM; CHO cells, NOD2-RIPK2 BLA complementation, CCF4 FRET; shares compounds with NOD2-RIPK2 inh;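 active = mean inhibition across replicates above a set limit taken from the earlier primary screen, cut at about 21% in these data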;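 also: 0% = DMSO-only wells and the high end = clavulanate BLA-blocked wells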
BLA counter-2: counter-screen for NOD2-RIPK2 interaction inhibitors: BLA reporter; shares compounds with NOD2-RIPK2 inh; CHO BLA reporter, CCF4 FRET ratio, counterscreen; inhibition, % at 4.98 µM; actives 57% (n = 1,200); AID 624371;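 active = mean inhibition above the low-control mean inhibition plus three low-control SD, cut at about 11% in these data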;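 also: 0% = DMSO only wells and 100% = clavulanate high control wells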
* = called active by the depositor; i = inactive; nt = no result shown.

SMILES	NOD2-RIPK2 inh	TMEM16A inh	TLR9-MyD88 inh	HTR2A ag	TLR4-MyD88 BLA	TMEM16A act	TLR9-MyD88 conf	BLA counter-1	TLR9 CHO cytotox	others
CNc1cc(Cl)c2nonc2c1[N+](=O)[O-]	93*	nt	80*	-9	52*	i	68*	28	100*	TLR4-MyD88 conf=55*;BLA inh HeLa=44*;NOD2 RIPK2 conf=102*;BLA counter-2=60*
CC1(C)OC(c2ccccc2)=C/C(=C/C=C2C(=O)NC(=O)NC2=O)O1	32*	i	34*	2	24	i	24*	27	-4	NOD2 RIPK2 conf=57*;BLA counter-2=56*
CN(C)c1ccc(/C=C/[N+](=O)[O-])cc1	28*	i	24*	-3	-5	i	3	4	-2
CCCCOC(=O)c1ccccc1C(=O)OCCCC	-3	nt	25*	2	nt	i	5	2	2
CCOC(=O)c1ccccc1N	-5	nt	3	-6	nt	i	nt	nt	nt
C[C@]12CCC3[C@@H](CC[C@@H]4C[C@H](O)CC[C@]34C)[C@@H]1CCC2=O (some centres undefined)	-7	i	0	6	nt	i	nt	nt	nt
O=P(OCC(F)(F)C(F)F)(N1CCCCC1)N1CCCCC1	-7	i	1	6	6	i	nt	nt	nt
O=c1c2ccccc2[se]n1-c1ccccc1	10	i	27*	-8	5	i	19	-1	26*
CCC(=NCCC(c1ccccc1)c1ccccc1)c1c(O)n(C)c(=O)n(C)c1=O	-19	i	4	0	3	i	nt	nt	nt
C=C1C(=O)O[C@@H]2C[C@@H](C)[C@@H]3C=CC(=O)[C@@]3(C)[C@@H](OC(=O)CC(=O)O[C@H]3[C@@H]4C(=C)C(=O)O[C@@H]4C[C@@H](C)[C@@H]4C=CC(=O)[C@]43C)[C@H]12	88*	i	32*	-9	nt	i	43*	35	99*	NOD2 RIPK2 conf=87*;BLA counter-2=44*
CC(=O)c1c(C)n(Cc2ccccc2Cl)c2ccc(O)cc12	-15	i	3	-2	-3	i	nt	nt	nt
CC1=CC2OC3CC4OC(=O)C=CC=CC(C(C)O)OCC(O)C5(C)OC5C(=O)OCC2(CC1O)C4(C)C31CO1 (centres undefined)	29*	nt	0	8	nt	i	nt	nt	nt	NOD2 RIPK2 conf=17;BLA counter-2=-5
CC[C@H](C)/C=C(C)/C=C/C1=CC2=C(Cl)C(=O)[C@@](C)(OC(C)=O)C(=O)C2=CO1	nt	i	-2	nt	nt	i	nt	nt	nt
COc1ccc(-n2c(/C=C/c3ccc(O)c(O)c3)nc3ccccc3c2=O)cc1	19	i	24*	1	nt	i	5	6	8
Cc1ccc2c(c1)C1CN(C)CCC1N2C(=O)CCCN1C(=O)c2cccc3cccc(c23)C1=O (centres undefined)	-16	i	-2	-5	nt	i	nt	nt	nt
N#CC[N+]1(CCCNP2(=O)C=C(c3ccccc3)OC(c3ccccc3)=C2)CCOCC1	2	i	-3	-2	-4	i	nt	nt	nt
Cc1cc(OCC(=O)N2C[C@H]3C[C@@H](C2)c2cccc(=O)n2C3)c2c(C)cc(=O)oc2c1	3	i	-8	4	nt	i	nt	nt	nt
